Test results as given in ChEMBL document CHEMBL4513216, “Probing the Open Global Health Chemical Diversity Library for Multistage-Active Starting Points for Next-Generation Antimalarials” (ACS Infect Dis, 2020).
About 8,600 (12%) of roughly 69,000 compounds showed an effect of 50% or more. This is one part of a sample in which strong results are shown more often than they occur.

test system: Plasmodium berghei; test: Screen against P. berghei liver stage (PbLuc), transformed with Luciferase, at 10uM; assay type: functional, HepG2; conditions: tested at 10 uM

Question: Which INHIBITION does the source give for `O=C(c1ccc(=O)[nH]n1)N1CCNCC1c1ccccc1` (stereo not drawn) here?
Answer: Its INHIBITION is 8.12%.

Question: `CCOCC(=O)N1CCC(c2cc3ncccc3c(O)n2)CC1` was tested. Which INHIBITION did it give?
Answer: Its INHIBITION is 0.301%.

Question: Which INHIBITION does the source give for `CC(C)NC(=O)N1C[C@H](OCc2cccnc2)[C@H]2COC[C@H]21` here?
Answer: Its INHIBITION is -18.2%.

Question: For `Cc1nc(O)cc(C2(C)CCCNC2)n1` (stereo not drawn), which INHIBITION is on record?
Answer: The INHIBITION was 1.4%.

Question: For `CCn1cncc1C1CC(=O)Nc2c1c(C)nn2-c1ccc(C)cc1` (stereo not drawn), which INHIBITION is on record?
Answer: Its INHIBITION is 42%.

Question: For `Cc1ccc(-n2nc(C)c3c2NC(=O)CC3c2cnc(N)s2)cc1` (stereo not drawn), which INHIBITION is on record?
Answer: Its INHIBITION is 62.6%.

Question: For `Cc1nn(-c2ccccc2)c2c1C(c1ccc(C(=O)O)cc1)CC(=O)N2` (stereo not drawn), which INHIBITION is on record?
Answer: Its INHIBITION is 32.7%.

Question: `CCn1ncc(S(=O)(=O)N[C@@H]2CCC[C@@H](n3ccnc3)[C@@H]2O)c1C` was tested. Which INHIBITION did it give?
Answer: The INHIBITION was 28.7%.

Question: For `COCCCNc1cc(C)nn2cnnc12`, which INHIBITION is on record?
Answer: The INHIBITION was 3.35%.

Question: Which INHIBITION does the source give for `CC(C)CC(C)(CNC(=O)c1cnccn1)NC(=O)c1cnccn1` (stereo not drawn) here?
Answer: Its INHIBITION is 25.4%.

Question: With `CC(C)C(C)(CNC(=O)OC(C)(C)C)NC(=O)c1cnccn1` (stereo not drawn) as the compound, how does the INHIBITION read?
Answer: Its INHIBITION is 0.705%.

Question: `CCC(CC)(CNC(=O)OC(C)(C)C)NC(=O)c1cnccn1` was tested. Which INHIBITION did it give?
Answer: The INHIBITION was 67.4%.

Question: With `Cn1ccc(C(=O)N2CCCC2c2cc[nH]n2)n1` (stereo not drawn) as the compound, how does the INHIBITION read?
Answer: Its INHIBITION is 21.925%.

Question: `Cc1nn(C)c(N2CCOCC2)c1CNC1CCN(C2CC2)CC1` was tested. Which INHIBITION did it give?
Answer: The INHIBITION was -21.7%.

Question: How did the INHIBITION turn out when `NC(=O)NC(=O)CNc1cccc(C(=O)c2ccccc2)c1` was run?
Answer: The INHIBITION was 0.0459%.

Question: Which INHIBITION does the source give for `CCN1CCN(S(=O)(=O)c2cc(Cl)c(Cl)cc2C)CC1` here?
Answer: The INHIBITION was 61.8%.

Question: With `CCN1CCN(S(=O)(=O)c2ccc(Cc3cc(C)n[nH]c3=O)cc2)CC1` as the compound, how does the INHIBITION read?
Answer: The INHIBITION was 9.96%.

Question: For `CCN1CCN(S(=O)(=O)c2ncn(C)c2Cl)CC1`, which INHIBITION is on record?
Answer: Its INHIBITION is -10.4%.

Question: Which INHIBITION does the source give for `CCN1CCN(S(=O)(=O)c2cc(C)c(C)cc2Br)CC1` here?
Answer: The INHIBITION was 66.5%.

Question: How did the INHIBITION turn out when `CCN1CCN(S(=O)(=O)c2cc(C)c(Cl)cc2Cl)CC1` was run?
Answer: Its INHIBITION is 43.5%.

Question: `CCN1CCN(S(=O)(=O)c2cc(C)c(Cl)cc2C)CC1` was tested. Which INHIBITION did it give?
Answer: The INHIBITION was 49.7%.

Question: Which INHIBITION does the source give for `CN(C)S(=O)(=O)c1ccc(CNC(=O)C2CC(=O)N(C(C)(C)C)C2)cc1` (stereo not drawn) here?
Answer: The INHIBITION was -3.305%.

Question: For `CN(C)C(=O)CN1CCC(c2nnc(Cn3cccn3)n2C2CC2)CC1`, which INHIBITION is on record?
Answer: Its INHIBITION is 16.3%.

Question: How did the INHIBITION turn out when `CN1[C@H](CN2CCCC2)C[C@@H]2CN(C(=O)c3cnccn3)CC[C@@H]21` was run?
Answer: Its INHIBITION is 18.6%.

Question: How did the INHIBITION turn out when `Cc1nc(C2CCN(c3ccccc3)CC2)no1` was run?
Answer: The INHIBITION was 32.8%.

Question: How did the INHIBITION turn out when `Cc1noc(C2CCN(C(=O)c3ccc(NC4CC4)nc3)CC2)n1` was run?
Answer: The INHIBITION was 59.7%.

Question: `Cc1noc(C2CCN(C(=O)c3ccc(N(C)C)nc3)CC2)n1` was tested. Which INHIBITION did it give?
Answer: The INHIBITION was 6.92%.

Question: With `Cc1noc(C2CCN(C(=O)c3ccc(C(F)(F)F)nc3)CC2)n1` as the compound, how does the INHIBITION read?
Answer: The INHIBITION was -34.025%.
